Rab9 promoter act = activators of Rab9 promoter; Potency, µM (doses to about 9.22 µM), for inactives: at the top dose activation, negative = inhibition, hits mostly activators; 320,000 tested, 2.8% active; AID 485297; Huh7 Rab9 promoter-luciferase reporter, luminescence, 24 h; note: % of control where 0% means no effect; nearly all actives have a fitted effect of over 60% in size
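Measured in stably transfected Huh7 cells bearing a Rab9 promoter–luciferase construct: 24 h compound treatment at 37 °C, followed by luminescence detection.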
ELG1 genotox = genotoxicity induction in ELG1-luciferase HEK293T cells; Potency, µM (top dose mostly 46 µM), inactives show at the highest dose activity change, positive = activation, usual class: activators; HEK293T ELG1-luciferase reporter, luminescence, 16 h; 330,000 tested, 1.3% active; note: % of control where 0% means no effect; nearly all actives have a fitted effect of over 60% in size
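Reporter readout depends on ELG1 protein level, which increases with genetic stress. After 16 hr compound exposure at 37 °C, luciferase activity was quantified using ONE-Glo.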
FLuc modulator = inhibits or activates purified firefly luciferase, miR-21 counter-screen; purified FLuc, Km substrates, luminescence inhibition; Potency, µM (doses to about 57.5 µM), without a hit: at the top dose activity change, negative = inhibition, usual class: inhibitors; P08659; 360,000 tested, 6.9% active;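 note: plate controls were vehicle for no effect and reference inhibitor for full effect; nearly all actives have a fitted effect of over 55% in size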
Target sequence (P08659 whole entry, looked up): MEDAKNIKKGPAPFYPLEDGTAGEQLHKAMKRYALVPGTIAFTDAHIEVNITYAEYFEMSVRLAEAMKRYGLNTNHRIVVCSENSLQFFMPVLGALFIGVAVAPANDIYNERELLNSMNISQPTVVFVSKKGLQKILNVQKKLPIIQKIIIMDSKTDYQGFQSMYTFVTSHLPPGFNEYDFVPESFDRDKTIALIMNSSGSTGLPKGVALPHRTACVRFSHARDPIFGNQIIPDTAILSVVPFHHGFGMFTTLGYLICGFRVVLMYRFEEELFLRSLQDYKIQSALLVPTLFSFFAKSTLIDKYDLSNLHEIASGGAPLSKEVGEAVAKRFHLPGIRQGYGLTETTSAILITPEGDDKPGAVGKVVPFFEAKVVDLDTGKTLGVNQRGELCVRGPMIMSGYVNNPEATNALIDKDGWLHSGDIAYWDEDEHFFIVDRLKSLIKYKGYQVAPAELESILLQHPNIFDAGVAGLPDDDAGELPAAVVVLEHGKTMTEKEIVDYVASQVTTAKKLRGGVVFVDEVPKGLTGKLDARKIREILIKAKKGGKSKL
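Purified P. pyralis luciferase (10nM final) with 10uM D-luciferin and 10uM ATP (Km levels) in 50mM Tris acetate pH 7.5, 10mM Mg acetate, 0.01% Tween-20, 0.05% BSA; qHTS 6-point titration, ~60 µM downward; luminescence read.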
NPC1 promoter act = activates the NPC1 promoter; 320,000 tested, 2.4% active; Potency, µM (top dose mostly 9.22 µM), for the others: top-dose activation, hits mostly activators; AID 485313; Huh7 NPC1 promoter luciferase reporter, 24 h; note: % of control where 0% means no effect; nearly all actives have a fitted effect of over 60% in size
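In 1536-well qHTS, Huh7 cells harboring an NPC1 promoter–luciferase construct received compound for 24 h; activation was quantified by luminescence following luciferase reagent addition.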
ELG1 DNA repair = blocks ELG1-dependent DNA repair in HEK293T cells; HEK293T ELG1-luciferase reporter, luminescence, 16 h; DNA damage induced by 5-fluorouridine; Potency, µM (series often up to 46.1 µM), for the others: at the top dose activity change, negative = inhibition, actives largely listed as inhibitors; 330,000 tested, 2.3% active; note: % is set by controls: 0 for no effect and ±100 for the full control effect; nearly all actives have a fitted effect of over 55% in size
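Cells (2,000 per well) received 5-fluorouridine plus test compound or DMSO and were incubated 16 hr at 37 °C, 5% CO2. Luciferase activity was read by luminescence 30 min after ONE-Glo addition; signal suppression marked inhibition of damage-induced ELG1 function.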
SMN2 splice enh = increases expression of the SMN2 splice variant; HEK293 SMN2-luciferase splicing reporter, luminescence, 30-36 h; Potency, µM (series often up to 46.1 µM), without a hit: at the top dose activity change, positive = activation, hits mostly activators; 210,000 tested, 2.8% active; AID 1458; note: % of control where 0% means no effect; nearly all actives have a fitted effect of over 55% in size
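HEK293 cells carry an SMN2 minigene-luciferase reporter in which exon 7 inclusion puts luciferase in frame. Cells were seeded at 2000 cells/well, attached for 10-12 hours, then exposed to compounds for 30-36 hours at 37C before ONE-Glo luminescence.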
The depositor's hits bear a star; ? = inconclusive; . = no result shown; ! = not active in a repeat; [ ] = remark or other dose. An excerpt weighted towards active compounds, which were near 9.4% of everything screened. Calls come from the whole dose curve; as a rule, active = well fitted curve in the direction sought with a large enough effect; inconclusive = small, poorly fitted or top-dose-only effect, or another doubt; inactive = no such curve, though single readings can be large; an effect the other way counts as inactive or inconclusive. Potency is the fitted concentration of half-maximal effect.

SMILES | Rab9 promoter act | ELG1 genotox | FLuc modulator | NPC1 promoter act | ELG1 DNA repair | SMN2 splice enh
CCn1c(C)nc2cc(C(=O)OC)ccc21 | 12% | 8% | 0% | 5% | ? | .
CCCN(CCC)CCNC(=O)Cn1cnc2sc(C)c(S(=O)(=O)N3CCN(c4ccccc4OC)CC3)c2c1=O | . | . | -1% | . | . | -4%
CSc1ccc(/C=C/C(=O)Nc2ccccc2)cc1 | 0.32µM* | -4% | 0.24µM* | 0.32µM* | ? | 3.2µM*
Cc1cccc(C(=O)Nc2nnc(-c3cccnc3)o2)c1 | 10% | 0% | ? | 1% | -23% | 9%
O=C(CCCCCN1C(=O)c2ccccc2C1=O)Nc1ccc2c(c1)OCCO2 | -1% | 0% | ? | 7% | 0% | 2%
O=C(Nc1ccncc1)c1ccc2ncsc2c1 | 19% | ? | -18% | 25% | 16% | .
Cc1ccc(-n2nc(C(=O)Nc3ccc(Br)cc3C)c(=O)n(C)c2=O)cc1 | . | . | -3% | . | . | .
Cc1cccc(C(=O)N2CCc3cc(CNC(=O)c4cc5ccccc5[nH]4)ccc32)c1 | . | . | -20% | . | . | .
Cc1ccc(-c2cnn(-c3cccc(C(F)(F)F)c3)c2N)cc1 | 4µM* | ? | 7.6µM* | ? | ? | 27%
Cc1ccc2c(c1)N(C(=O)Nc1cccc3c1CCCC3)CC(C)O2 (configuration not stated) | . | . | -6% | . | . | .
COCCNC(=O)c1nn(-c2ccc(C)cc2)c(=O)n(C)c1=O | . | . | -2% | . | . | .
CCOc1ccc2nc(NC(=O)c3nc(SC)ncc3Cl)sc2c1 | . | . | -2% | . | . | -2%
O=C(CCCc1cccs1)Nc1nc2c(s1)CCCC2 | ? | ? | 24µM* | ? | ? | 16µM*
COc1ccc(OC)c(NC(=O)CSc2ccnc(=O)[nH]2)c1 | . | . | 7% | . | . | .
Cc1ccc2c(c1)C(=O)OC(C(=O)Nc1ccc(C(=O)O)cc1)C2 (configuration not stated) | . | . | 7.6µM* | . | . | -3%
CC(C)(O)C#Cc1ccc(C(=O)Nc2ccc3c(c2)OCO3)s1 | ? | ? | 8.5µM* | 2.8µM* | ? | .
CC1Cc2ccccc2N1C(=O)CN1CCC(n2nnc3cc(C(F)(F)F)ccc32)CC1 (configuration not stated) | 12% | -24% | 6% | 0% | 21µM* | -102%
CSc1nc2ccc(NC(=O)c3ccccn3)cc2s1 | 0.4µM* | 0.092µM* | 0.43µM* | 0.45µM* | ? | .
CCCN(C(=O)c1cc2c(s1)-c1ccccc1SC2)c1ccccc1F | . | . | 3% | . | . | -25%
O=C(O)CCC(=O)c1cccc2ccccc12 | 9% | -1% | -21% | 0% | -4% | 7%
Cn1cc(SCC(=O)Nc2ccc3c(c2)OCCO3)c2ccccc21 | 11% | ? | 17µM* | 14% | ? | 2%
O=C(NC1CCCCC1)c1ccc(Cn2c(SCc3ccccc3F)nc3cccnc32)cc1 | . | . | 8.5µM* | . | . | .
Cc1nnc(SCc2ccc(C(=O)O)cc2)s1 | 18% | -1% | 2% | -1% | 7% | -8%
O=C(c1cc(-c2ccc3c(c2)OCO3)on1)N1CCN(c2ccc(F)cc2)CC1 | 4% | 0% | 15µM* | -2% | 11% | -17%
Cc1ccc(NC(=O)c2nnn(CC(=O)Nc3ccc(C)c(Cl)c3)c2N)c(C)c1 | . | . | -2% | . | . | .
SMILES | Rab9 promoter act | ELG1 genotox | FLuc modulator | NPC1 promoter act | ELG1 DNA repair | SMN2 splice enh
COc1ccc(/C(N)=N/OC(=O)COc2ccccc2Cl)cc1 | 11% | ? | 21µM* | 7% | ? | ?
Cc1sc2nc(-c3cccs3)oc(=O)c2c1C | -2% | 3% | 11µM* | 15% | ? | .
O=C(Nc1ccc2oc(-c3ccccc3F)nc2c1)c1ccccc1Cl | . | . | 3.4µM* | . | . | 14µM*
COc1ccc2[nH]cc(CCNc3ncnc4ccc(-c5ccccc5C#N)cc34)c2c1 | . | . | . | . | . | -10%
CCCCc1ccc(NC(=O)CSc2nnc3[nH]c(=O)cc(C)n23)cc1 | . | . | 15µM* | . | . | .
CCOC(=O)c1ccc(NC(=O)CSc2nc3c(c(=O)n2CC)SC(C)C3)cc1 (configuration not stated) | -1% | -12% | -1% | -2% | ? | -36%
COC(=O)c1ccc(C(NC(=O)OCc2ccccc2)/C(C)=C/[C@@H](C)C(=O)NCCc2c[nH]c3ccc(OC)cc23)cc1 (some centres not stated) | . | . | . | . | . | -10%
CC(C)(C)[C@@H]1COC(=O)[C@H](Cc2ccc(F)cc2)C/C=C\C[C@H](CC(=O)N(CCO)Cc2ccccc2)C(=O)N1 | . | -4% | . | . | 21µM* | .
Cc1oc2ccc(O)c(CN3CCN(C)CC3)c2c1C(=O)Nc1ccc(C(C)C)cc1 | . | . | -3% | . | . | 9%
O=C(N/N=C/c1ccccc1OC(F)F)C1=COCCO1 | 10% | 7% | -20% | 8% | ? | 23%
Cc1ccc(C)c(OCc2cc(C(=O)N3CCc4sccc4C3)no2)c1 | 0% | -11% | 0% | -3% | -23% | .
Cc1ccc(-c2nnc(N3CCN(c4ccccn4)CC3)c3ccccc23)cc1 | 1% | -39% | -7% | -2% | 16µM* | -35%
CCOc1ccc(-c2cc(CCCC(=O)NCCC(C)C)no2)cc1 | 25% | 4% | 6µM* | 17% | ? | -12%
CC1CCCN(c2ccc(C(=O)NCc3cccs3)cn2)C1 (configuration not stated) | ? | ? | 19µM* | ? | ? | 13µM*
CCn1c(=O)cc(SCC(=O)NCc2ccccc2OC)c2ccccc21 | . | . | -5% | . | . | -2%
O=C(NCCc1cccs1)c1ccc(CS(=O)Cc2ccc(Cl)cc2)o1 (configuration not stated) | 1% | 2% | -1% | -1% | 6% | .
O=C(O)c1cc(N/N=C/C=C/c2ccccc2[N+](=O)[O-])ccc1Cl | 3.5µM* | ? | 19µM* | 1.4µM* | ? | .
COc1ccc(-c2nc3ccccc3n2Cc2ccccc2)cc1 | 5% | 2% | ? | -1% | -16% | -30%
COc1ccc(OC)c(NC(=O)c2ccc(CSc3nnc(C)s3)cc2)c1 | -1% | -4% | ? | -2% | -4% | -11%
